# Compounds without any hit were thinned out: in the full panel of roughly 83,000, 20% have a hit.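 Activity criterion: percent growth below 10, measured after cells in 96-well plates were exposed to a single compound concentration for 48 hours.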 Calls of active or inactive are those of the source.
# Tests used:
# Test in all cases: NCI-60 one-dose screen, 48 h (100 = growth as untreated, 0 = no growth, -100 = all killed)
# SK-MEL-2 melanoma = system: SK-MEL-2 melanoma
# EKVX NSCLC = system: EKVX NSCLC
# SN12C renal = system: SN12C renal
# UO-31 renal = system: UO-31 renal
# TK-10 renal = system: TK-10 renal
# ACHN renal = conditions: 10 µM unless noted
# CAKI-1 renal = conditions: 10 µM unless noted
# A498 renal = system: A498 renal
# CCRF-CEM leukemia = conditions: 10 µM unless noted
# MOLT-4 leukemia = system: MOLT-4 leukemia
# SR leukemia = system: SR leukemia
# RPMI-8226 leukemia = system: RPMI-8226 leukemia
# OVCAR-8 ovarian = system: OVCAR-8 ovarian
# OVCAR-5 ovarian = system: OVCAR-5 ovarian
# OVCAR-4 ovarian = system: OVCAR-4 ovarian
# SK-OV-3 ovarian = system: SK-OV-3 ovarian
# IGROV1 ovarian = system: IGROV1 ovarian
# OVCAR-3 ovarian = system: OVCAR-3 ovarian
# HS 578T breast = system: HS 578T breast
# NCI/ADR-RES ovarian = system: NCI/ADR-RES ovarian
smiles,measurement,setting,value
COc1ccc(-c2cc(-c3cccc(Cl)c3)c(C#N)c(=O)[nH]2)c(OC)c1,growth,SK-MEL-2 melanoma; 10 µM unless noted,105% (inactive)
same,growth,EKVX NSCLC; 10 µM unless noted,95.2% (inactive)
same,growth,SN12C renal; 10 µM unless noted,97.1% (inactive)
same,growth,UO-31 renal; 10 µM unless noted,85.3% (inactive)
same,growth,TK-10 renal; 10 µM unless noted,103% (inactive)
same,growth,ACHN renal,97.2% (inactive)
same,growth,CAKI-1 renal,90.9% (inactive)
same,growth,A498 renal; 10 µM unless noted,68.2% (inactive)
same,growth,CCRF-CEM leukemia,-2.24% (active)
same,growth,MOLT-4 leukemia; 10 µM unless noted,103% (inactive)
same,growth,SR leukemia; 10 µM unless noted,111% (inactive)
same,growth,RPMI-8226 leukemia; 10 µM unless noted,68.3% (inactive)
same,growth,OVCAR-8 ovarian; 10 µM unless noted,94.4% (inactive)
same,growth,OVCAR-5 ovarian; 10 µM unless noted,99.1% (inactive)
same,growth,OVCAR-4 ovarian; 10 µM unless noted,91.8% (inactive)
same,growth,SK-OV-3 ovarian; 10 µM unless noted,114% (inactive)
same,growth,IGROV1 ovarian; 10 µM unless noted,92.1% (inactive)
same,growth,OVCAR-3 ovarian; 10 µM unless noted,90.5% (inactive)
same,growth,HS 578T breast; 10 µM unless noted,74.4% (inactive)
same,growth,NCI/ADR-RES ovarian; 10 µM unless noted,90.9% (inactive)
Brc1ccc(/C=C(/C2=NCCN2)n2ccc3ccccc32)cc1,growth,SK-MEL-2 melanoma; 10 µM unless noted,90.9% (inactive)
same,growth,EKVX NSCLC; 10 µM unless noted,79% (inactive)
same,growth,SN12C renal; 10 µM unless noted,73.8% (inactive)
same,growth,UO-31 renal; 10 µM unless noted,37.2% (inactive)
same,growth,TK-10 renal; 10 µM unless noted,68.1% (inactive)
same,growth,ACHN renal,68.7% (inactive)
same,growth,CAKI-1 renal,39.7% (inactive)
same,growth,A498 renal; 10 µM unless noted,87.4% (inactive)
same,growth,CCRF-CEM leukemia,59.6% (inactive)
same,growth,MOLT-4 leukemia; 10 µM unless noted,9.21% (active)
same,growth,SR leukemia; 10 µM unless noted,30.4% (inactive)
same,growth,RPMI-8226 leukemia; 10 µM unless noted,86.1% (inactive)
same,growth,OVCAR-8 ovarian; 10 µM unless noted,72.3% (inactive)
same,growth,OVCAR-5 ovarian; 10 µM unless noted,72.9% (inactive)
same,growth,OVCAR-4 ovarian; 10 µM unless noted,67.7% (inactive)
same,growth,SK-OV-3 ovarian; 10 µM unless noted,82% (inactive)
same,growth,IGROV1 ovarian; 10 µM unless noted,60.7% (inactive)
same,growth,OVCAR-3 ovarian; 10 µM unless noted,77.6% (inactive)
same,growth,HS 578T breast; 10 µM unless noted,78.2% (inactive)
same,growth,NCI/ADR-RES ovarian; 10 µM unless noted,65.9% (inactive)
Cc1ccc(S(=O)(=O)OC[C@@]2(C)CC[C@]3(C)CC[C@]4(C)C(=C3C2)C=C[C@@H]2[C@@]3(C)CCCNC(C)(C)[C@@H]3CC[C@]24C)cc1,growth,SK-MEL-2 melanoma; 10 µM unless noted,9.43% (active)
same,growth,EKVX NSCLC; 10 µM unless noted,88.9% (inactive)
same,growth,SN12C renal; 10 µM unless noted,7.76% (active)
same,growth,UO-31 renal; 10 µM unless noted,71.6% (inactive)
same,growth,TK-10 renal; 10 µM unless noted,68.6% (inactive)
same,growth,ACHN renal,-46.6% (active)
same,growth,CAKI-1 renal,1.61% (active)
same,growth,A498 renal; 10 µM unless noted,104% (inactive)
same,growth,CCRF-CEM leukemia,0.849% (active)
same,growth,MOLT-4 leukemia; 10 µM unless noted,-24.8% (active)
same,growth,SR leukemia; 10 µM unless noted,-30.9% (active)
same,growth,RPMI-8226 leukemia; 10 µM unless noted,-66% (active)
same,growth,OVCAR-8 ovarian; 10 µM unless noted,-65.6% (active)
same,growth,OVCAR-5 ovarian; 10 µM unless noted,34.8% (inactive)
same,growth,OVCAR-4 ovarian; 10 µM unless noted,-40.5% (active)
same,growth,SK-OV-3 ovarian; 10 µM unless noted,104% (inactive)
same,growth,IGROV1 ovarian; 10 µM unless noted,-2.07% (active)
same,growth,OVCAR-3 ovarian; 10 µM unless noted,23.5% (inactive)
same,growth,HS 578T breast; 10 µM unless noted,83.4% (inactive)
same,growth,NCI/ADR-RES ovarian; 10 µM unless noted,-19.7% (active)
CCN(c1cc(-c2ccc(CN3CCC(/C=C/S(=O)(=O)c4ccccc4)CC3)cc2)cc(C(=O)NCc2c(C)cc(C)[nH]c2=O)c1C)C1CCOCC1,growth,SK-MEL-2 melanoma; 10 µM unless noted,92.5% (inactive)
same,growth,EKVX NSCLC; 10 µM unless noted,87.4% (inactive)
same,growth,SN12C renal; 10 µM unless noted,63.6% (inactive)
same,growth,UO-31 renal; 10 µM unless noted,44.7% (inactive)
same,growth,TK-10 renal; 10 µM unless noted,121% (inactive)
same,growth,ACHN renal,80% (inactive)
same,growth,CAKI-1 renal,51.4% (inactive)
same,growth,A498 renal; 10 µM unless noted,51.1% (inactive)
same,growth,CCRF-CEM leukemia,38.2% (inactive)
same,growth,MOLT-4 leukemia; 10 µM unless noted,26.8% (inactive)
same,growth,SR leukemia; 10 µM unless noted,17.9% (inactive)
same,growth,RPMI-8226 leukemia; 10 µM unless noted,19.2% (inactive)
same,growth,OVCAR-8 ovarian; 10 µM unless noted,75% (inactive)
same,growth,OVCAR-5 ovarian; 10 µM unless noted,90.3% (inactive)
same,growth,OVCAR-4 ovarian; 10 µM unless noted,73% (inactive)
same,growth,SK-OV-3 ovarian; 10 µM unless noted,86.2% (inactive)
same,growth,IGROV1 ovarian; 10 µM unless noted,53.7% (inactive)
same,growth,OVCAR-3 ovarian; 10 µM unless noted,77.3% (inactive)
same,growth,HS 578T breast; 10 µM unless noted,62.2% (inactive)
same,growth,NCI/ADR-RES ovarian; 10 µM unless noted,73.7% (inactive)
CC(=O)/C=C/c1ccc(OCc2ccc(C(C)(C)C)cc2)cc1,growth,SK-MEL-2 melanoma; 10 µM,91.5% (inactive)
same,growth,SK-MEL-2 melanoma; 100 µM,-21.6% (active)
same,growth,EKVX NSCLC; 10 µM,95.1% (inactive)
same,growth,EKVX NSCLC; 100 µM,24.8% (inactive)
same,growth,SN12C renal; 10 µM,80% (inactive)
same,growth,SN12C renal; 100 µM,28.1% (inactive)
same,growth,UO-31 renal; 10 µM,68.6% (inactive)
same,growth,UO-31 renal; 100 µM,14.8% (inactive)
same,growth,TK-10 renal; 10 µM,111% (inactive)
same,growth,TK-10 renal; 100 µM,55.1% (inactive)
same,growth,ACHN renal,82.6% (inactive)
same,growth,A498 renal; 10 µM,80.4% (inactive)
same,growth,A498 renal; 100 µM,-94.2% (active)
same,growth,CCRF-CEM leukemia,28% [100 µM] (inactive)
same,growth,MOLT-4 leukemia; 10 µM,68.3% (inactive)
same,growth,MOLT-4 leukemia; 100 µM,13.1% (inactive)
same,growth,SR leukemia; 10 µM,65.9% (inactive)
same,growth,SR leukemia; 100 µM,29.5% (inactive)
same,growth,OVCAR-8 ovarian; 10 µM,90.5% (inactive)
same,growth,OVCAR-8 ovarian; 100 µM,23.2% (inactive)
same,growth,OVCAR-5 ovarian; 10 µM,89% (inactive)
same,growth,OVCAR-5 ovarian; 100 µM,37.6% (inactive)
same,growth,OVCAR-4 ovarian; 10 µM,74% (inactive)
same,growth,OVCAR-4 ovarian; 100 µM,33.8% (inactive)
same,growth,SK-OV-3 ovarian; 10 µM,77.8% (inactive)
same,growth,SK-OV-3 ovarian; 100 µM,39.5% (inactive)
same,growth,IGROV1 ovarian; 10 µM,98.6% (inactive)
same,growth,IGROV1 ovarian; 100 µM,81.6% (inactive)
same,growth,OVCAR-3 ovarian; 10 µM,94.6% (inactive)
same,growth,OVCAR-3 ovarian; 100 µM,47.1% (inactive)
same,growth,HS 578T breast; 10 µM,75.5% (inactive)
same,growth,HS 578T breast; 100 µM,10.3% (inactive)
same,growth,NCI/ADR-RES ovarian; 10 µM,81.1% (inactive)
same,growth,NCI/ADR-RES ovarian; 100 µM,7.42% (active)
O=C(/C=C/c1cccc(Oc2ccc(Cl)cc2)c1)c1ccccc1,growth,SK-MEL-2 melanoma; 10 µM,109% (inactive)
same,growth,SK-MEL-2 melanoma; 100 µM,-59.8% (active)
same,growth,EKVX NSCLC; 10 µM,110% (inactive)
same,growth,EKVX NSCLC; 100 µM,-79.6% (active)
same,growth,SN12C renal; 10 µM,111% (inactive)
same,growth,SN12C renal; 100 µM,-63.7% (active)
same,growth,UO-31 renal; 10 µM,86.2% (inactive)
same,growth,UO-31 renal; 100 µM,-99.8% (active)
same,growth,TK-10 renal; 10 µM,105% (inactive)
same,growth,TK-10 renal; 100 µM,-99.2% (active)
same,growth,ACHN renal,99.3% (inactive)
same,growth,A498 renal; 10 µM,99.2% (inactive)
same,growth,A498 renal; 100 µM,-95.3% (active)
same,growth,CCRF-CEM leukemia,-10.5% [100 µM] (active)
same,growth,MOLT-4 leukemia; 10 µM,62.6% (inactive)
same,growth,MOLT-4 leukemia; 100 µM,-2.97% (active)
same,growth,SR leukemia; 10 µM,53.5% (inactive)
same,growth,SR leukemia; 100 µM,-25.1% (active)
same,growth,RPMI-8226 leukemia; 10 µM,0.961% (active)
same,growth,RPMI-8226 leukemia; 100 µM,-30.3% (active)
same,growth,OVCAR-8 ovarian; 10 µM,91.8% (inactive)
same,growth,OVCAR-8 ovarian; 100 µM,-50.8% (active)
same,growth,OVCAR-5 ovarian; 10 µM,96% (inactive)
same,growth,OVCAR-5 ovarian; 100 µM,-82.2% (active)
same,growth,OVCAR-4 ovarian; 10 µM,90.3% (inactive)
same,growth,OVCAR-4 ovarian; 100 µM,-80.1% (active)
same,growth,SK-OV-3 ovarian; 10 µM,114% (inactive)
same,growth,SK-OV-3 ovarian; 100 µM,-93.7% (active)
same,growth,IGROV1 ovarian; 10 µM,102% (inactive)
same,growth,IGROV1 ovarian; 100 µM,-49.9% (active)
same,growth,OVCAR-3 ovarian; 10 µM,93.3% (inactive)
same,growth,OVCAR-3 ovarian; 100 µM,-94.3% (active)
same,growth,HS 578T breast; 10 µM,97.5% (inactive)
same,growth,HS 578T breast; 100 µM,-28.2% (active)
same,growth,NCI/ADR-RES ovarian; 10 µM,98.8% (inactive)
same,growth,NCI/ADR-RES ovarian; 100 µM,-46.5% (active)

# Reference: PubChem BioAssay (NCI)
